# From the supplement of paper PMC12282887
# ± gives the standard deviation of the averaged measurements.
# Columns and labels:
# Test in all cases: promoter activity interaction Z-score (Lux/OD deviation from empty-vector control); higher = stronger promoter induction by the compound
# [1] = test system: E. coli BW25113 acrABp lux reporter
# Outline: (§1)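 E. coli BW25113 luxCDABE reporter strains grew at 37°C in 40 µl LB Lennox in 384-well plates, with OD600 and luminescence read every 30 min for 12 h. After integration over 0–8 h for wild type or 1–9 h for deletion strains, wells under 10% of the median growth value were removed. Each score is the Z-transformed residual of growth-normalised luminescence fitted against a control.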
# [2] = test system: E. coli BW25113 micFp lux reporter
# Outline: as §1
# [3] = test system: E. coli BW25113 ompFp lux reporter
# Outline: as §1
# [4] = test system: E. coli BW25113 robp lux reporter
# Outline: as §1
# [5] = test system: E. coli BW25113 soxSp lux reporter
# Outline: as §1
# [6] = test system: E. coli BW25113 tolCp lux reporter
# Outline: as §1
# [7] = 0.12 µg/ml, genetic background: wild type
# [8] = 0.12 µg/ml, genetic background: ΔmarA
# [9] = 0.12 µg/ml, genetic background: Δrob
# [10] = 0.12 µg/ml, genetic background: ΔsoxS
# [11] = 0.23 µg/ml, genetic background: wild type
# [12] = 0.23 µg/ml, genetic background: ΔmarA
# [13] = 0.23 µg/ml, genetic background: Δrob
# [14] = 0.23 µg/ml, genetic background: ΔsoxS
# [15] = 0.47 µg/ml, genetic background: wild type
# [16] = 0.47 µg/ml, genetic background: ΔmarA
# [17] = 0.47 µg/ml, genetic background: Δrob
# [18] = 0.47 µg/ml, genetic background: ΔsoxS
# [19] = 0.94 µg/ml, genetic background: ΔmarA
# [20] = 0.94 µg/ml, genetic background: Δrob
# [21] = 0.94 µg/ml, genetic background: wild type
smiles,measurement,setting,value
NC[C@H]1O[C@H](O[C@H]2[C@H](O)[C@@H](O[C@H]3O[C@H](CO)[C@@H](O)[C@H](N)[C@H]3O)[C@H](N)C[C@@H]2N)[C@H](N)C[C@@H]1O [Tobramycin],promoter activity interaction Z-score,[1]; [7],0.275 ± 0.78
same,promoter activity interaction Z-score,[1]; [8],-0.0864 ± 0.66
same,promoter activity interaction Z-score,[1]; [9],-0.374 ± 0.06
same,promoter activity interaction Z-score,[1]; [10],-0.499 ± 0.77
same,promoter activity interaction Z-score,[1]; [11],0.0585 ± 0.16
same,promoter activity interaction Z-score,[1]; [12],-1.02 ± 0.59
same,promoter activity interaction Z-score,[1]; [13],-0.281 ± 0.11
same,promoter activity interaction Z-score,[1]; [14],-0.243 ± 0.067
same,promoter activity interaction Z-score,[1]; [15],0.268 ± 0.32
same,promoter activity interaction Z-score,[1]; [16],0.0843 ± 0.8
same,promoter activity interaction Z-score,[1]; [17],0.184 ± 0.22
same,promoter activity interaction Z-score,[1]; [18],-0.000211 ± 0.53
same,promoter activity interaction Z-score,[2]; [7],0.116 ± 0.093
same,promoter activity interaction Z-score,[2]; [8],-0.103 ± 0.25
same,promoter activity interaction Z-score,[2]; [9],-0.119 ± 0.027
same,promoter activity interaction Z-score,[2]; [10],-0.254 ± 0.025
same,promoter activity interaction Z-score,[2]; [11],0.0087 ± 0.2
same,promoter activity interaction Z-score,[2]; [12],-0.183 ± 0.0032
same,promoter activity interaction Z-score,[2]; [13],-0.106 ± 0.21
same,promoter activity interaction Z-score,[2]; [14],0.447 ± 0.0099
same,promoter activity interaction Z-score,[2]; [15],0.395 ± 0.47
same,promoter activity interaction Z-score,[2]; [16],-0.0629 ± 0.026
same,promoter activity interaction Z-score,[2]; [17],-0.0597 ± 0.061
same,promoter activity interaction Z-score,[2]; [18],-0.0982 ± 0.012
same,promoter activity interaction Z-score,[2]; [19],-0.362
same,promoter activity interaction Z-score,[2]; [20],-0.382
same,promoter activity interaction Z-score,[3]; [7],-0.387 ± 0.068
same,promoter activity interaction Z-score,[3]; [8],-0.3 ± 0.42
same,promoter activity interaction Z-score,[3]; [9],-0.413 ± 0.19
same,promoter activity interaction Z-score,[3]; [10],-0.487 ± 0.17
same,promoter activity interaction Z-score,[3]; [11],-0.622 ± 0.16
same,promoter activity interaction Z-score,[3]; [12],-0.759 ± 0.15
same,promoter activity interaction Z-score,[3]; [13],-0.556 ± 0.035
same,promoter activity interaction Z-score,[3]; [14],-0.0491 ± 0.17
same,promoter activity interaction Z-score,[3]; [15],-0.491 ± 0.36
same,promoter activity interaction Z-score,[3]; [16],-0.148 ± 0.12
same,promoter activity interaction Z-score,[3]; [17],-0.134 ± 0.25
same,promoter activity interaction Z-score,[3]; [18],-0.273 ± 0.14
same,promoter activity interaction Z-score,[4]; [7],0.0204 ± 0.029
same,promoter activity interaction Z-score,[4]; [8],-0.389 ± 0.14
same,promoter activity interaction Z-score,[4]; [9],-0.392 ± 0.68
same,promoter activity interaction Z-score,[4]; [10],-0.688 ± 0.16
same,promoter activity interaction Z-score,[4]; [11],-0.193 ± 0.42
same,promoter activity interaction Z-score,[4]; [12],-0.587 ± 0.68
same,promoter activity interaction Z-score,[4]; [13],-0.421 ± 0.28
same,promoter activity interaction Z-score,[4]; [14],-0.277 ± 0.056
same,promoter activity interaction Z-score,[4]; [15],0.112 ± 0.36
same,promoter activity interaction Z-score,[4]; [16],0.0227 ± 0.29
same,promoter activity interaction Z-score,[4]; [17],-0.0785 ± 0.74
same,promoter activity interaction Z-score,[4]; [18],-0.163 ± 0.8
same,promoter activity interaction Z-score,[4]; [19],-0.438
same,promoter activity interaction Z-score,[5]; [7],-0.268 ± 0.23
same,promoter activity interaction Z-score,[5]; [8],-0.327 ± 0.091
same,promoter activity interaction Z-score,[5]; [9],-0.404 ± 0.1
same,promoter activity interaction Z-score,[5]; [10],-0.552 ± 0.76
same,promoter activity interaction Z-score,[5]; [11],-0.406 ± 0.046
same,promoter activity interaction Z-score,[5]; [12],-0.398 ± 0.089
same,promoter activity interaction Z-score,[5]; [13],-0.3823 ± 0.0022
same,promoter activity interaction Z-score,[5]; [14],-0.224 ± 0.31
same,promoter activity interaction Z-score,[5]; [15],-0.337 ± 0.16
same,promoter activity interaction Z-score,[5]; [16],-0.48 ± 0.096
same,promoter activity interaction Z-score,[5]; [17],-0.274 ± 0.22
same,promoter activity interaction Z-score,[5]; [18],-0.474 ± 0.4
same,promoter activity interaction Z-score,[5]; [21],-0.762
same,promoter activity interaction Z-score,[5]; [20],-0.904
same,promoter activity interaction Z-score,[6]; [7],-0.242 ± 0.84
same,promoter activity interaction Z-score,[6]; [8],-0.0707 ± 0.59
same,promoter activity interaction Z-score,[6]; [9],-0.601 ± 1.1
same,promoter activity interaction Z-score,[6]; [10],-1.14 ± 0.68
same,promoter activity interaction Z-score,[6]; [11],-0.456 ± 0.35
same,promoter activity interaction Z-score,[6]; [12],-1.13 ± 0.17
same,promoter activity interaction Z-score,[6]; [13],-0.0625 ± 1.8
same,promoter activity interaction Z-score,[6]; [14],0.772 ± 0.56
same,promoter activity interaction Z-score,[6]; [15],-0.509 ± 0.71
same,promoter activity interaction Z-score,[6]; [16],-0.277 ± 0.22
same,promoter activity interaction Z-score,[6]; [17],1.06 ± 1.1
same,promoter activity interaction Z-score,[6]; [18],0.0909 ± 0.58
same,promoter activity interaction Z-score,[6]; [21],-0.901 ± 0.46
same,promoter activity interaction Z-score,[6]; [19],-0.459
same,promoter activity interaction Z-score,[6]; [20],-0.895 ± 0.19
same,promoter activity interaction Z-score,"[6]; 0.94 µg/ml, genetic background: ΔsoxS",-0.128 ± 1
